Key:
Test in all cases: PBM binding z-score (relative to random genomic background probes); higher = stronger binding; sequences stand for … in GC…GCGATTGACAGCGTAGAATGAAGG
[1] = tested on: FXR:RXRa (NR concentration 270 nM, RXRa partner concentration 90 nM)
In short: (§1)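 Scanned fluorescence from custom Agilent 4×180K protein-binding microarrays was regression-normalized. Binding z-scores use random background probes as reference. Ligand-free nuclear receptor dimers were incubated on the arrays for 1 h and detected with antibodies against each partner (one per run).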

[2] = tested on: LXRa:RXRa (NR concentration 270 nM, RXRa partner concentration 90 nM)
In short: as §1

[3] = tested on: LXRa homodimer (NR concentration 270 nM)
In short: as §1

[4] = tested on: LXRb:RXRa (NR concentration 270 nM, RXRa partner concentration 90 nM)
In short: as §1

[5] = tested on: LXRb homodimer (NR concentration 270 nM)
In short: as §1

[6] = tested on: PPARa:RXRa (NR concentration 270 nM, RXRa partner concentration 90 nM)
In short: as §1

[7] = tested on: PPARg:RXRa (NR concentration 180 nM, RXRa partner concentration 90 nM)
In short: as §1

[8] = tested on: PPARg:RXRa 270nM:90nM, anti-RXR (NR concentration 270 nM, RXRa partner concentration 90 nM)
In short: as §1

[9] = tested on: PPARg:RXRa 30nM:10nM, anti-RXR (NR concentration 30 nM, RXRa partner concentration 10 nM)
In short: as §1

[10] = tested on: PPARg:RXRa 90nM:30nM, anti-RXR (NR concentration 90 nM, RXRa partner concentration 30 nM)
In short: as §1

| Sequence | PBM binding z-score [1] | PBM binding z-score [2] | PBM binding z-score [3] | PBM binding z-score [4] | PBM binding z-score [5] | PBM binding z-score [6] | PBM binding z-score [7] | PBM binding z-score [8] | PBM binding z-score [9] | PBM binding z-score [10] |
| --- | --- | --- | --- | --- | --- | --- | --- | --- | --- | --- |
| CCTATTAGTTGAACATAAGGGCAACCGAAGCTCG | 0.402 | 0.518 | 0.603 | 0.454 | 0.71 | 0.594 | 0.576 | 0.441 | 0.18 | 0.415 |
| CCTACTGGGCCGAAGGTCATTGATTCCAATGCTC | 2.23 | 2.47 | 1.02 | 2.44 | -0.461 | 4.85 | 9.28 | 9.02 | 8.18 | 10.3 |
| GGACCGAGGGCATTCGAGTTGATAGCATGGCGAT | 1.26 | 1.86 | -0.0835 | 0.133 | -1.34 | 0.952 | 0.4 | 0.0586 | -0.851 | -0.483 |
| TGACCAAGGTGAAGGTCGTTGATCCCTCTGTAGA | 2.13 | 1.77 | -0.327 | 1.57 | -1.14 | 2.49 | 2.18 | 3.17 | 0.953 | 2.49 |
| CCTACTGGGCCACGAAAGGTCACTGATTCAGTGA | 2.97 | 4.41 | 2.54 | 3.75 | -0.0263 | 4.32 | 5.13 | 4.98 | 2.2 | 4.02 |
| TCTGCTAGATCAACGATGGTCAGCTAATCTGCTA | -1.43 | -0.641 | -1.29 | -0.993 | -1.05 | -0.231 | -0.175 | 0.492 | 1.39 | 1.14 |
| CCGACTGGGGCAAGGCTACCATAACGCACAGCCA | -0.0743 | -0.335 | -0.467 | -0.273 | -1.05 | -0.00984 | 1.08 | 0.83 | -0.201 | 0.0921 |
| CGAACTAGGTCAAGGACACTGAATCTCCGCACGC | 3.6 | 2.34 | 0.392 | 1.61 | -0.129 | 4.59 | 7.39 | 6.12 | 3.48 | 5.6 |
| CCGCCTGGGGCAAAGGTTACCATACTCAGTACGA | 1.58 | 1.77 | 0.256 | 2.07 | -1.01 | 4.22 | 7.52 | 7.16 | 5.72 | 7.35 |
| TAGCCCAGGTCAGATCGGGCCAGTATACGCTATA | 2.34 | 1.3 | -0.26 | 0.735 | -0.412 | 1.86 | 0.632 | 0.728 | -0.392 | -0.038 |
| TCTGCTAGGTCAATTGGTCAGCTAACGAGCTGCC | 2.99 | 2.31 | -0.37 | 1.44 | 0.648 | 3.04 | 1.76 | 2.76 | 1.64 | 2.31 |
| TCTTGTAGATCAATAAAGGTTAAGAAAGTGCGCT | 1.03 | 4.33 | 0.774 | 2.36 | 0.274 | 2.32 | 0.49 | 2.26 | 2.99 | 2.82 |
| GCTGCTCGGTCAGGTTGGTCAGCTAACGGGTACG | -0.343 | -0.331 | -0.448 | -0.697 | -0.583 | -0.536 | -0.75 | -0.709 | -0.71 | -1.1 |
| TCTTGTAGATCAACAGGAGGATAAGAAAGATCGA | 0.307 | 0.0206 | -0.000187 | 0.226 | -0.349 | 0.337 | 0.379 | 0.997 | 2.56 | 1.61 |
| TCTTGTAGATCGAAGGTTAAGAAAGCCGAAGCCT | 0.669 | 0.667 | -0.334 | 0.511 | -0.593 | 2.25 | 3.11 | 5.23 | 4.1 | 5.26 |
| CCTCGGAGGACAACTGGAGGTCAGAGCTGCCAGA | 1.53 | 3.1 | 5.05 | 1.94 | -0.251 | 1.99 | 0.231 | 0.569 | -0.723 | 0.0567 |
| CGAACGAGGGTATGAGTTGATAGCAAATGCCGAT | -0.386 | -0.2 | -0.268 | -0.396 | -0.567 | -0.124 | 0.652 | 0.353 | -0.0706 | 0.292 |
| CGAACTAGGTCTTCCAGGACAGTGAATACATTGA | 0.011 | -0.496 | 0.128 | -0.568 | -0.706 | 0.796 | 0.846 | 0.622 | -0.0415 | 0.143 |
| CAAACTAGGTCAAGATCAAAGTCGGTTTGTGCCA | 3.58 | 2.31 | 0.143 | 1.67 | 0.237 | 4.66 | 7.62 | 6.55 | 4.29 | 6.19 |
| CGTACTGGGCCACGAAAGGTCATTGATTCAGTGA | 4.13 | 4.99 | 5.16 | 4.46 | 0.336 | 4.75 | 4.87 | 4.93 | 2.22 | 4.16 |
| CGAACTAGGTCACAGAGGTCAAAGTCCGTGCGTA | 7.51 | 6.91 | 7.06 | 6.5 | 1.96 | 6.56 | 10.2 | 8.5 | 7.02 | 8.62 |
| TAGCCTAGGTCATTCAGGGTCCAGTATAGAAAGC | 4.67 | 4.27 | 0.918 | 3.01 | 0.48 | 3.74 | 1.99 | 2.11 | 0.487 | 1.23 |
| CCTTACGGGTCCCGAGGTTATAGCACGACGAGCG | 0.0402 | 0.394 | -0.262 | 0.124 | -0.6 | 0.95 | 0.635 | -0.283 | -0.617 | -0.745 |
| CCTACTGGGCCAAAGATCATTGATTCCAATGCTC | -0.285 | -0.527 | -0.374 | -0.317 | -0.68 | 3.5 | 6.88 | 7.31 | 6.04 | 7.74 |

— the supplement of paper PMC6555819
